As a reminder, the inhibition is the drop in the measured response relative to a control, in per cent.

Out of some 2,000 compounds screened, about 680 (34%) were called active. Cut-off read from the data, not from the text of the source: active = inhibition mostly above about 28% (no sharp cut-off); inactive = mostly below about 22%. Not all results are given here.

A short description of this test: lowers stimulated NF-kB luciferase signal in 697 cells – cell-based, luminescence, single concentration, B-cell NF-kB inhibitor project, confirmation (AID 449746). The following applies: 697 B-cell NF-kB luciferase, PMA/ionomycin, 16 h; at 4 µM; hits give high values.
Consider `CCCCCCCCCCCCn1ccc(=N)cc1`, for which the inhibition was 50% (active).
